# From PubChem BioAssay AID720519 (National Center for Advancing Translational Sciences (NCATS), 2013)
# Inconclusive results are not listed. Activity calls are given as the source filed them. The call rests on the fitted dose curve; in most records, active means well fitted activation curve with a large enough effect; inconclusive means small, poorly fitted or top-dose-only effect; inactive means flat fitted curve, though single readings scatter.
# Assay: qHTS for Inhibitors of Cell Surface uPA Generation: Confirmatory Assay for Cherry-picked Compounds; on inhibition: 0% is about no effect
# Settings: cell surface uPA activity generation, qHTS confirmation; series mostly up to 115 µM; inhibition: at the top concentration
# Procedure, shortened: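 RAW 264.7 cells at 4000/well, incubated overnight, then treated with compounds. After 24 h at 37 C, viability was read by ATPlite luminescence. An increase in signal indicates blocked uPA-dependent LF entry.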
# Potency means the concentration at half of the fitted maximal effect.
SMILES,inhibition,Potency
C[C@H]([C@H](O)c1ccccc1)N(C)C(=O)CN,0.746% (inactive),
O=C(c1cc2cc([N+](=O)[O-])ccc2s1)N1CCOCC1,-2.48% (inactive),
CC(C)CCN1C(=O)c2ccc(-c3nc4ccccc4c(=O)o3)cc2C1=O,-1.5% (inactive),
COC(C[C@H](O)[C@H](C)[C@@H](O)COCc1ccccc1)OC,-2.54% (inactive),
COCCN1C(=O)C(=O)/C(=C(/O)c2ccc(S(=O)(=O)N3CCOCC3)cc2)C1c1cccc([N+](=O)[O-])c1 (centres undefined),-1.81% (inactive),
CCOC(=O)c1ccccc1N=Cc1c(O)c2ccccc2oc1=O,-2.11% (inactive),
CCn1c(=O)cc(C(=O)OC)sc1=Nc1ccc(F)c(F)c1,-3.55% (inactive),
Cc1ccc(NC(=O)C(C)S)cc1 (centres undefined),-3.16% (inactive),
CN(C)c1ccc(S(=O)(=O)N2CCC(Cc3ccccc3)CC2)cn1,-0.623% (inactive),
O=C(NCc1ccc2c(c1)OCO2)c1ccccn1,-0.59% (inactive),
CCOc1ccc(N(CC(=O)Nc2ccc(CC)cc2)S(=O)(=O)c2c(C)[nH]c(=O)[nH]c2=O)cc1,-2.31% (inactive),
O=C1CCCC/C1=C\Nc1ccc(S(=O)(=O)Nc2cnc3ccccc3n2)cc1,-1.58% (inactive),
CCCCCCCCCOC(=O)C1N2C(=O)[C@@H](NC(=O)COc3ccccc3)[C@H]2SC1(C)C (some centres undefined),-3.41% (inactive),
CSCC[C@H](NC(=O)[C@H](Cc1ccccc1)n1c(=O)[nH]c2ccccc2c1=O)C(=O)N1CCC[C@@H]1C(=O)O,-0.387% (inactive),
CC1(C)S[C@@H]2[C@H](NC(=O)C(C(=O)O)c3ccccc3)C(=O)N2[C@H]1C(=O)O (some centres undefined),-0.669% (inactive),
NC(=O)c1cc2ccncc2c2ccccc12,-1.41% (inactive),
COC(=O)Cc1c(C)c2ccc(OCC(=O)N3CCCC(C)C3)c(C)c2oc1=O (centres undefined),-2.44% (inactive),
COc1cc(OC)cc(C(=O)NC(C(=O)Nc2ccc3c(c2)CCC3)C(C)C)c1 (centres undefined),-0.295% (inactive),
CC(/C=C1\SC(=S)N(CCCC(=O)Nc2ccc(C(=O)O)cc2)C1=O)=C\c1ccccc1,-2.46% (inactive),
O=[N+]([O-])c1cccc(-c2noc(-c3cccs3)n2)c1,4.61% (inactive),

SMILES,inhibition,Potency
Cc1cc(/C=N/NC(=O)c2ccccc2F)c(C)n1-c1ccccc1,-1.81% (inactive),
CC(=O)c1c(C)n(-c2ccccc2Br)c2ccc(O)cc12,-3.45% (inactive),
S=C(Nc1ccccc1Cl)N1CCCC(c2ccccc2)=N1,,13.1 µM (active)
COc1ccc(CN2CCNC(=O)C2CC(=O)NCC2CCOCC2)cc1C (centres undefined),-1.23% (inactive),
OCCN(Cc1ccccc1)CC(O)COc1ccc2c(c1)OCO2 (centres undefined),0.0346% (inactive),
CCOC(=O)Cn1c(=O)cc(C)c2cccc(C)c21,6.99% (inactive),
Cc1cccc(NC(=O)C2CCCN(S(=O)(=O)c3cccc4cccnc34)C2)c1 (centres undefined),-1.96% (inactive),
CCCCCOC(=O)C1=C(C)NC(=O)NC1c1ccccc1 (centres undefined),0.136% (inactive),
COc1cccc(NC(=S)NCc2ccc3c(c2)cc(C)n3C)c1,-3.09% (inactive),
O=C(NNC(=O)c1cccc(-n2cccc2)c1)c1ccc(F)cc1,-1.92% (inactive),
O=C(CNC(=O)N1CC(=O)Nc2ccccc21)Nc1cc(Cl)ccc1Cl,2.5% (inactive),
COc1ccc(-c2sc3ccccc3c2C#CCO)cc1,-2.84% (inactive),
COc1cc(CN2CCN(c3ncccn3)CC2)cc(OC)c1,-1.56% (inactive),
COc1ccc(C(=O)NCCCN2CCOCC2)cc1,-1.56% (inactive),
Cc1ccccc1S(=O)Cc1ccc(C(=O)N2CCN(C(=O)c3ccco3)CC2)o1 (centres undefined),-1.05% (inactive),
CCOc1cc(/C=C(\C#N)C(=O)NCc2cccnc2)ccc1O,-2.42% (inactive),
CC(=O)NC(=S)Nc1ccc([N+](=O)[O-])cc1C,4.72% (inactive),
CCOC(=O)N1CCN(c2c(NCCCN3CCCCCC3)c(=O)c2=O)CC1,-2.71% (inactive),
CCCn1nnc(NC(=S)NC(=O)c2ccccc2OC)n1,-0.252% (inactive),
